# Measurements from ChEMBL document CHEMBL3988442, “University of Dundee, Small-Polar-MMV Screening Library” (2021).
# Out of some 38,000 compounds screened, about 1,200 (3.2%) showed an effect of 50% or more. The median lay at about -58%. What follows is part of a selection rich in strong results, with near analogues and random picks from the rest.
# System: Plasmodium falciparum
# Assay: Calibr Malaria Delayed Death Assay SOP
# Type: functional, organism-based
# Parameters: scale not given: in the data most compounds retested in dose-response had high values
# Details: concentration 4.99e-06 (unit not given; other assays of the set use mol/L)
row,SMILES,Percent Effect [%]
1,Cc1cccc(N2CCOCC3(C2)CN(c2cncnc2)C(=O)CO3)n1 (centres undefined),-72.37
2,CC(C)(C)[S+]([O-])CCNC(=O)c1ccc(Cl)c2cccnc12 (centres undefined),-47.19
3,CCOC1COC2(CCN(Cc3cccc(C)n3)CC2)C1.O=C(O)C(F)(F)F (centres undefined),-37.49
4,Cc1csc(N2CCN(C(=O)CCn3cccn3)CC2)n1,-135.1
5,c1cnn(CC2CCN(c3nc(C4CC4)nc4c3CCNCC4)CC2)c1,90.7
6,CN(C)CCNCC1CCOC(C)(C)C1 (centres undefined),-38.44
7,CCCn1nc2c(cc1=O)CN(Cc1nc(CCOC)no1)CC2,60.93
8,CCN(CC)C(=O)COc1ccnc2cc(OC)ccc12,-91.77
9,CCC(O)(CNCc1cc[nH]n1)c1ccc(Br)cc1 (centres undefined),76.25
10,COC1CCN(C(=O)Cn2ncc(N3CCCCC3)cc2=O)C1 (centres undefined),-24.14
11,C[C@@H]1CN(C(=O)CCN2CCCC2)CC[C@@]1(O)C1CCOCC1,-34.11
12,Cc1nn(CC(O)CN2CCC(C)CC2)c(=O)c(C#N)c1C (centres undefined),-55.82
13,COCCOc1ccccc1CNCC1COC2(CCCC2)O1 (centres undefined),73.59
14,COc1cccc(CN2CC[C@H](c3nnc(C)o3)C2)c1,-103.2
15,Cc1noc(C)c1CN1CCCC1C(=O)OCc1ccccc1 (centres undefined),-68.08
16,CC(=O)N1CCOC2(CCCN(C(=O)c3ccc(Cl)cc3)C2)C1 (centres undefined),-118.1
17,COC[C@H](C)Nc1cc(C)c2ccc(SC)cc2n1,74.39
18,CO[C@@H]1CCN(Cc2nccs2)C[C@@H]1Cc1ccccc1.O=C(O)C(F)(F)F,-15.24
19,CN1CCCC1CCn1ccnc1-c1ccc2ccccc2n1 (centres undefined),54.89
20,CC(C)[C@H]1CN(c2ccnc(N)n2)C[C@@H]1NC(=O)C1(C#N)CCOCC1,-66.36
21,Cc1nc(NC(=O)NCCCN2CCC(C(N)=O)CC2)sc1C,-93.87
22,CCOCCN1CCN(CCc2ccc3c(c2)CCO3)CC1,-44.63
23,C[C@]1(O)CN(CCC(N)=O)CC[C@@H]1Oc1cccc(F)c1,-45.94
24,OC1(CN2CCCC2)CCCN(Cc2c[nH]c(CC3CCCC3)n2)C1 (centres undefined),36.89
25,CCOc1ccc2nc(CN3CCOC(CN)C3)ccc2c1 (centres undefined),-11.41
26,CCC1CN(Cc2c(O)ccc3oc4c(c23)CCCC4)CCO1 (centres undefined),59.59

row,SMILES,Percent Effect [%]
1,CC1=N[C@@]2(CC[C@@H]3CN(Cc4ccccc4F)C[C@@H]32)C(=O)N1CC1CC1.O=C(O)C(F)(F)F,66.32
2,COCC1COCCC12CCN(S(=O)(=O)c1ccc(C)cc1)CC2 (centres undefined),-77.98
3,COc1cc(Cl)ccc1C(=O)N1CCCC(c2cc(C)[nH]n2)C1 (centres undefined),-107.6
4,CCNc1ncc2c(n1)CN(c1ccc(C)c(C)c1)C2=O,-153.3
5,CCc1cc(NCCCOC2CCCC2)ncn1,-19.37
6,COc1cc(CNc2cc(N3CCCC3CO)ncn2)ccn1 (centres undefined),-84.2
7,CCN(CC)c1nc(C)cc(C(=O)Nc2cnn(CC)c2)n1,-148
8,Cc1noc(C)c1CCC(=O)N1CCCCC1CNS(C)(=O)=O (centres undefined),-22.15
9,CCc1cnc(N)nc1NCCn1cc(Cl)cn1,54.15
10,O=C(Nc1ccccc1)[C@H]1C[C@@H]2CN(C(=O)Nc3ccccc3)C[C@H]1O2,18.72
11,O=C(c1cccc(CO)n1)N1CCCC1c1nc2cc(F)ccc2[nH]1 (centres undefined),-67.52
12,CS(=O)(=O)CCCNC1(c2cccc(F)c2)CC1,-29.12
13,CN(Cc1cc2cc(F)ccc2[nH]1)C(=O)C1CC(=O)N(C2CC2)C1 (centres undefined),-1.915
14,CCN1CCN(c2ccc(F)cc2C(C)NCc2ccncc2)CC1 (centres undefined),71.8
15,O=S(=O)(c1ccccc1)N1CCC[C@]2(C[C@@H](OCC3CC3)CO2)C1,-64.42
16,CC(C)n1cnnc1CN(C)C(=O)C1CCCN(C2CCN(C)CC2)C1 (centres undefined),-93.39
17,Cc1nn(C)c(C)c1CN(C)C(C(=O)O)c1ccc(F)cc1F (centres undefined),-28.09
18,CC(C#N)CSc1ccccc1NCC(=O)Nc1ccccc1 (centres undefined),-74.13
19,Cc1noc(C(C)C)c1C(=O)NCCCOC(C)C,-142.4
20,CCN(CC)Cc1ccccc1NC(=O)N(C)Cc1ccc(OC)cc1,39.65
21,CC(O)(CN1CCC2(CC1)OCCO2)c1cccc(C(F)(F)F)c1 (centres undefined),-10.61
22,Cc1cc(N(Cc2cccs2)C2CC2)n2nc(C(F)(F)F)nc2n1,65.64
23,CCc1cc(N2CCC(NCCc3ccccc3F)CC2)nc(C)n1,-10.81
24,CCSc1ncc(CN2CCC(O)(CN3CCOCC3)C(C)(C)C2)cn1 (centres undefined),16.41
25,CC(=O)N1CCC2(CC1)c1ncc(-c3ccc(F)cc3)n1CCN2C,-51.39
26,CCOCCCNC(=O)Cc1cccc(F)c1,-98.72

row,SMILES,Percent Effect [%]
1,CN(C)CCOCC1CN(C(=O)c2ccsc2)Cc2ccnn2C1.O=C(O)C(F)(F)F.O=C(O)C(F)(F)F (centres undefined),-18.09
2,CCOc1ncccc1CNC(=O)c1cc(C)on1,-34.12
3,CC(C)(C)c1cn2c(n1)C(CNCc1ccccn1)CCC2 (centres undefined),92.56
4,O=C(NCC(c1cccs1)N1CCOCC1)c1ccc(F)cc1Cl (centres undefined),-47.97
5,Cc1csc(C2CCCCN2C(=O)CN(C)C2CC2)n1 (centres undefined),-127
6,O=C(NCc1ccco1)c1cc(N2CC[C@@H](O)C2)ccn1,-225.7
7,NC(c1ccccc1)c1ccc(OC(F)F)cc1 (centres undefined),9.975
8,CC(CCc1ccccc1)NC(=O)CNCCCN(C)C.O=C(O)C(=O)O (centres undefined),-24.06
9,CC1(C)CN(C(CNS(C)(=O)=O)c2ccc(Cl)cc2)CCO1 (centres undefined),-25.75
10,Cn1nccc1NC(=O)c1cccc(CN2C[C@H]3CC[C@@H](C2)N3)c1,-132.7
11,COC1CN(C(=O)Cc2cccs2)CCC(=O)N(C)c2ccccc21 (centres undefined),-19.51
12,Cc1cc2nc(CN(C)c3ccc(Cl)cc3)cc(=O)n2o1,-90.64
13,O=C(O)C(F)(F)F.O=C(O)C(F)(F)F.c1cncc(C2COC3(CCN(Cc4nccs4)CC3)C2)c1 (centres undefined),-1.865
14,O=C1CC(c2ccccc2F)c2c(n(C3CCCC3)[nH]c2=O)N1 (centres undefined),-93.23
15,Cc1c(C(C)NC2CSCCSC2)cnn1-c1ccc(F)cc1F (centres undefined),-8.599
16,Cc1cccc(NC(=O)C(C)Oc2ccc3c(c2)OCO3)n1 (centres undefined),-110.7
17,Cc1ccccc1CS(=O)(=O)NCCCN1CCCC1,22.31
18,CCS(=O)(=O)N1CCC2(CN(Cc3ccc(C)o3)C2)C1,-57.27
19,CN(C)C1CCN(C(=O)c2ccnn2-c2ccc3ccccn23)CC1.O=C(O)C(F)(F)F,-10.05
20,Cn1cc(N2CCC3(CCCN(Cc4ccoc4)C3)C2=O)cn1 (centres undefined),-100.7
21,Fc1ccc(C2(CNCCc3cccs3)CCOC2)cc1 (centres undefined),43.71
22,Cc1ncc(CN(C)C2CCCN(c3cccnn3)C2)s1 (centres undefined),-24.6
23,O=C(O)C(F)(F)F.O=C1N(CC2CC2)CCC12CCN(c1ncccn1)CC2,4.695
24,Cc1cc(N2CCCN(Cc3ccc(C)o3)CC2)ccn1,32.48
25,Cc1occc1CNc1ncccc1S(N)(=O)=O,-160.3
26,O=C(NC1CC2(CCN(CCO)CC2)Oc2ccccc21)c1csnn1 (centres undefined),-18.14

row,SMILES,Percent Effect [%]
1,CCOc1cccc(C(C)NCc2c(C)nn(C)c2N(C)C)c1 (centres undefined),-4.179
2,COc1ccc2c(c1)C1(CCNCC1)CC2NC1CC1.Cl.Cl (centres undefined),-4.171
3,NS(=O)(=O)NCc1cc(-c2ccc(C(F)(F)F)cc2)n[nH]1,-60.23
4,CC(=O)N1CCCn2nc(CNS(=O)(=O)N(C)C(C)C)cc2C1,-134.1
5,COC(=O)c1cccc(C(=O)N2CCN(c3ccc(Cl)cc3)CC2)n1,-128.8
6,O=C1OCCN1CCCN1CCCC1c1ccc(O)cc1 (centres undefined),-1.685
7,CC[C@H]1CN2CC[C@H]1C[C@@H]2CNC(=O)Nc1cccc(C(F)(F)F)c1,-88.31
8,CN1CC(=O)N(c2ccccc2)CC12CCN(CCO)C2.O=C(O)C(F)(F)F.O=C(O)C(F)(F)F (centres undefined),-19.33
9,O=C(CCc1cccs1)Nc1ccnn1C1CCS(=O)(=O)C1 (centres undefined),-51.38
10,OCCN1CCC(F)(F)C2(CCN(c3cccnc3)C2)C1 (centres undefined),-53.32
11,Cc1ccc(CN2CCN(CC(=O)Nc3ccc4nsnc4c3)CC2)o1,-102.5
12,COCCn1ccnc1C1CCCN(c2ncnc3c(C)csc23)C1 (centres undefined),-130.5
13,Cc1cnn(CCNCc2nccn2Cc2ccccc2)c1,81.96
14,CCOc1nn(CC)cc1-c1nnc(SCc2cccnc2)n1C,-73.46
15,Cc1ccccc1C1(CN)CCCCC1,91.14
16,COc1cccc([C@@H]2CCN(Cc3ccc4ccccc4n3)C[C@H]2O)c1,-19.61
17,c1cc(-c2ccc3c(c2)C2(CCNCC2)CC3)ccn1,-27.62
18,CCN1CCN(S(=O)(=O)c2cc(C)c(C)cc2Br)CC1,25.52
19,CS(=O)(=O)N1C[C@H]2CCC[C@@]2(COc2ccccn2)C1.O=C(O)C(F)(F)F,2.668
20,O=C(NCc1ccco1)[C@H]1CC[C@@H]2[C@@H](CCN2Cc2cccnc2)O1.O=C(O)C(F)(F)F.O=C(O)C(F)(F)F,-37.9
21,O=C(COCCOc1ccccc1)NC1CCN(c2ncccn2)CC1,-10.36
22,CS(=O)(=O)NCC1CCCN(Cc2ccc(F)c3cccnc23)C1 (centres undefined),9.25
23,CCC(CNC1CCN(C(=O)N(C)C)CC1)Oc1ccccc1C (centres undefined),72.22
24,N#Cc1cccc(CN2CCn3cc(Cn4cccn4)nc3C2)c1.O=C(O)C(F)(F)F.O=C(O)C(F)(F)F,78.59
25,Fc1cccc(C2(CNC3CCOC4(CCOCC4)C3)CCOCC2)c1 (centres undefined),39.6
26,c1cnn(CC2CN(Cc3nc(-c4ccoc4)no3)CCO2)c1 (centres undefined),-25.36
